About 83,000 compounds went through this panel and 20% of them were active in at least one assay; those are over-represented in the sample as a whole.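 How to read the values: 0–100, growth inhibition (40 = 60% inhibited); 0, no net growth; -100 to 0, cell death (-40 = 40% of starting cells died; -100 = all dead).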 The source made the active and inactive calls. Rule for the calls: active = growth percent below 10; inactive = the rest.
Each compound was assayed on MDA-MB-468 breast (assay: NCI-60 one-dose screen, 48 h (100 = growth as untreated, 0 = no growth, -100 = all killed)). Details: 10 µM unless noted.

Structure (SMILES)	growth
Cc1c2cnccc2c(C)c2c1c1cc(C#N)ccc1n2C	-46.9% (active)
COc1cc(/C=C2\C(=O)Nc3ccccc32)cc(OC)c1O	20.4% (inactive)
COc1ccc(/C=C\c2cc(OC)c(OC)c(OC)c2)cc1OCC(=O)Nc1ccc2nc(C)sc2c1	7.78% (active)
CC(=O)c1ccc(Nc2nccc(-c3ccc(Cl)cc3)n2)cc1	76.7% (inactive)
Nc1cc(O)cc(O)c1	107% (inactive)
COc1ccc(NC(=O)Cn2cc(CN3C(=O)c4ccc([N+](=O)[O-])cc4C3=O)nn2)cc1	110% (inactive)
COc1ccc(Cn2nc3c(c2-c2cc(OC)c(OC)c(OC)c2)-c2oncc2CC3)cc1	27.8% (inactive)
NCCCOc1cc2ccccc2cc1C(=O)NCCCOc1cc2ccccc2cc1C(=O)Nc1ccc(Cl)cc1O	-89.6% (active)
COc1ccc(/C(C)=C(\c2ccc(OCCN3CCCCCC3)cc2)c2ccc(OC(=O)c3ccccc3)cc2)cc1	61.3% (inactive)
CCC(C)NCc1ccccc1 (stereo not given)	100% (inactive)
COc1ccc(C(=O)c2cc(OC)c(OC)c(OC)c2)cc1/C=C/C(=O)c1ccc(F)cc1	90.4% (inactive)
COc1ccc(/C=C(\C#N)c2cc(OC)c(OC)c(OC)c2)cc1	-10.8% (active)
N#CCCCCCn1c2ccccc2c2c3c(c4c5ccccc5n(CCCCCC#N)c4c21)C(=O)N(O)C3=O	87.8% (inactive)
CS(=O)(=O)Nc1ccc(C(=O)NC(C(=O)NO)c2ccc(-c3cccc(F)c3)cc2)cc1 (stereo not given)	95% (inactive)
CN(C)c1ccc2nc3ccc(=[N+](C)C)cc-3oc2c1	-15.4% (active)
CCCCCCCCCCCC[n+]1ccc(C(N)=O)cc1	-42.1% (active)
NC(C(=O)O)C(O)c1ccc(OCc2ccccc2)c(OCc2ccccc2)c1 (stereo not given)	104% (inactive)
C=C1C(=O)O[C@H]2[C@H]1CC/C(C=Nc1ccc(C(F)(F)F)cc1N)=C\CC[C@@]1(C)O[C@@H]21	1.92% (active)
COC(=O)C1=C(C)NC(C)=C(C(=O)OC)C(N2C(=O)CCC2=O)C1 (stereo not given)	63.4% (inactive)
COC(=O)C1=C(C(=O)ONCCN(C)C)C2C=CC1(C(Cc1ccccc1)Nc1ccc(F)cc1)O2 (stereo not given)	75.3% (inactive)

Structure (SMILES)	growth
CC(=O)Nc1nc(C)c(C(=O)N/N=C/c2cccs2)s1	98.8% (inactive)
CS(=O)(=O)Nc1cccc(-c2cc(-c3ccccc3Cl)c(C#N)c(N)n2)c1	-9.46% (active)
O=C1/C(=C/c2ccc(Cl)cc2)CN(C(=O)CCN2CCC(=NO)CC2)C/C1=C\c1ccc(Cl)cc1	-65.3% (active)
Cc1ccc(/C=C/C(=O)c2ccc(NC(=O)CSc3nc4c([nH]3)c(=O)n(C)c(=O)n4C)cc2)c(C)c1	34.1% (inactive)
Nc1ccn(C2O[C@H](CO)[C@@H](O)[C@@H]2O)c(=O)n1 (stereo not given in full)	78.3% (inactive)
Cc1cc(CC(C)CC(C)(C)C)n(O)c(=O)c1 (stereo not given) (tested in a mixture with another compound)	-7.41% (active)
CC(C)CNc1nc(N=[N+]=[N-])nc(NCC(C)C)n1	59.7% [100 µM] (inactive)
COc1ccc(/C=C/C(=O)c2cc(O)ccc2O)cc1	71.2% (inactive)
Cc1ccc(C2CC(c3cccc(Nc4ccncc4)c3)=NN2c2cc(Cl)cc(Cl)c2)cc1 (stereo not given)	-30% (active)
Cc1nn2c(/C=C3/C(=O)Nc4ccc(Cl)cc43)c(-c3ccccc3)nc2s1	35.7% (inactive)
COc1ccc([C@H]2[C@H](O)C(=O)N2c2cc(OC)c(OC)c(OC)c2)cc1O	5.56% (active)
Oc1[nH]c2ccccc2c1/C=c1/ccc2c(c1)N=C(c1ccc(C(F)(F)F)cc1)N=2	43.6% (inactive)
Cn1cc([C@@H]2Nc3ccc4[nH]ncc4c3[C@H]3[C@H]4CCC(C4)[C@H]32)c(C(F)(F)F)n1	53.4% (inactive)
Cc1ccc(C2=NN(c3ccc(S(=O)(=O)NC(=O)NCc4ccccc4)cc3)C(c3ccc(N(C)C)cc3)C2)c(C)c1 (stereo not given)	49.4% (inactive)
O=C(Nc1cc(Cl)cc2c1-c1ccc(Cl)cc1C2O)C(Cl)Cl (stereo not given)	-3.77% (active)
O=C1c2c(c3c4cc(Br)ccc4[nH]c3c3ccc4ccccc4c23)C(=O)N1CCN1CCNCC1	79.6% (inactive)
O=C(CCl)NCCNc1nccc(Nc2ccc(S(=O)(=O)Nc3ccccn3)cc2)n1	21.1% (inactive)
C[n+]1cc2cc(C(N)=O)[nH]c3c(=N)c(Cl)c(N)c1c23	53.3% (inactive)
COc1ccc(OC)c2c1C(=O)CC2C (stereo not given)	99.6% (inactive)
CC(CCC#N)(CCC#N)C(=O)c1ccccc1	106% (inactive)

Source: PubChem BioAssay (NCI)
